Results on 40 molecules are retold here after PubChem BioAssay AID1845224 (National Center for Advancing Translational Sciences (NCATS), 2023).

Results filed as inconclusive are left out. Values without a mark were called inactive. Calls of active or inactive are those of the source. Calls come from the whole dose curve; as a rule, active = well fitted curve in the direction sought with a large enough effect; inconclusive = small, poorly fitted or top-dose-only effect, or another doubt; inactive = no such curve, though single readings can be large or run the other way.
Potency is the fitted concentration of half-maximal effect.

For the assay, the system named is NanoLuc luciferase (engineered Oplophorus gracilirostris luciferase). As to the kind of experiment: Confirmatory Nanoluciferase (NLuc) qHTS assay for identification of artifact compounds. For activity change, negative = inhibition: % of control where 0% means no effect. Particulars: secreted NLuc in S16 cell medium, luminescence, 5 min; series mostly up to 39 µM; activity change, negative = inhibition: at the top concentration. An excerpt: PI: Alexander Tropsha Ph.D. UNC Eshelman School of Pharmacy University of North Carolina, Chapel Hill, North Carolina Hits from high-throughput screening (HTS) of chemical libraries are often false positives due to their interference with the assay detection technology. In response to this problem, we generated the largest publicly available library of chemical liabilities and developed a free webtool to predict HTS artifacts, both of which are described herein. More specifically, we generated, curated, and integrated HTS datasets for thiol reactivity, redox activity, and luciferase (firefly and nano) activity. Using these curated datasets, we developed and validated several Quantitative Structure-Interference Relationship (QSIR) models to predict nuisance behavior. […] These models were employed for virtual profiling of the National Center for Advancing Translational Science's (NCATS) in-house library, and 256 compounds for each assay were selected for the experimental validation of nuisance behavior. The BA for these external predictions ranged from 58 to 78% for compounds within the applicability domains of the models. […] The models developed in this study, along with aggregation models previously developed by our group (SCAM Detective) were implemented in "Liability Predictor," an online tool which may be used as part of chemical library design or for triaging HTS hits. Both the models and the curated datasets are publicly available at https://liability.mml.unc.edu/.
PROTOCOL TABLE SEQUENCE No. (e.g., 1, 2, 3, etc.); PARAMETER (e.g., Cells, Incubation, Reagent, etc.); VALUE; DESCRIPTION. 1; Reagent; 2 uL; Nanoluciferase media. 2; Compounds and control; 16 nL; Kalypsis pin tool (Wako USA) equipped with a 1536-well pin head. 3; Incubation; 15 min. 4; Reagent; 2 uL; Luciferase enzyme. 5; Incubation; 5 min. 6; Detection; Luminescence, ViewLux microplate reader. NOTES (numbers refer to Sequence numbers above) 1. Medium was collected from the culture flasks of NLuc-expressing S16 cells (80% confluent) prior to cell plating, filtered through a 0.22um filter, and frozen at -20C prior to use. Media was diluted (1:55) and 2 uL was dispensed into all wells of a 1536-well assay plate (solid-bottom white plate; Greiner Bio One, Monroe, NC). 2. A Wako Pin-tool (Wako Automation, Richmond, VA) was used to transfer 16 nL of compounds (consisting of 7-plates in qHTS format, final concentration range 18.3 nM to 114 uM) or control Cilnidipine (final concentration range 623 nM to 80 uM). 3. 15 min. incubation at room temperature protected from light. 4. 2 uL of NLuc substrate (1:100 in Nano-Glo luciferase buffer; Nano-Glo luminescence assay, Promega, Madison, WI) was dispensed for a final assay volume of 4 uL. 5. Plates were centrifuged (121xg, 15 seconds) and incubated for 5 minutes. 6. Samples were read for luminescence on a ViewLux CCD imager (PerkinElmer). Data were normalized to no-enzyme (0% activity) and no-inhibitor (DMSO; 100%) controls and the resulting percent inhibition data were fitted to a 4-parameter Hill equation using NCATS in-house software.
(In general: In qHTS, concentration-response curves come from the screen itself.)
In the case of `CCOC(=O)N1CCN(S(=O)(=O)N2CCCC(C(=O)NCc3cc(OC)ccc3OC)C2)CC1` (stereo not given), the “activity change, negative = inhibition” value was -22.6%. Take `COc1ccc(C2Nc3ccccc3C(=O)N2CC(C)(C)C)cc1COc1ccc(NC(C)=O)cc1` (stereo not given): the “activity change, negative = inhibition” value was -8.01%. Same read-out and setting: the same measure for `O=C(Nc1ccc2oc(-c3cccnc3)nc2c1)c1cc2ccccc2o1`: -7.65% [at 78.4 µM]; for `COC(=O)CCC(C)C1CCC2C3CC[C@H]4CC(O)CC[C@@]4(C)C3CC(O)[C@]12C` (stereo not given in full): -8.16%; for `CCOc1ccccc1NC(=O)Cn1c(=O)n(CCCC(=O)NCc2ccc(C)cc2)c(=O)c2ccccc21`: -7.35%.

For `COc1ccc(-c2noc(N3CCC(C(=O)N4CCN(c5cccc(C)c5C)CC4)CC3)n2)cc1`, the “activity change, negative = inhibition” value is -5.97%. For the molecule `Oc1ccc(CCc2c(F)cccc2F)c2cccnc12`, the “activity change, negative = inhibition” value is -11.6%. `CN(C)C=O`: the “activity change, negative = inhibition” value was 7.7%. As to `CCOC(=O)c1c(C)[nH]c(CCC(=O)NCCCN2CCN(c3ccc(F)cc3)CC2)c1C`, the “activity change, negative = inhibition” value was -5.53%. With `Cc1ccc(S(=O)(=O)c2nnn3c2nc(NCc2ccc(F)cc2)c2sccc23)cc1C`, the “activity change, negative = inhibition” value was -6.1%. The same measure, in the same setting: the same measure for `O=C1c2ccccc2C(=O)N1Cc1ccccn1`: -0.535%; for `CC(C)[C@@H](C)/C=C/[C@@H](C)[C@H]1CC[C@H]2/C(=C/C=C3\C[C@@H](O)CC[C@@H]3C)CCC[C@]12C`: -8.1%; for `COc1ccccc1N1CCN(S(=O)(=O)c2c(C)nc3sc(C)c(C)n3c2=O)CC1`: -6.1%. For the molecule `Cc1ccc(CNCc2cn[nH]c2-c2ccc(C)cc2)cc1`, the “activity change, negative = inhibition” value was -0.831%. Same read-out and setting: the same measure for `CCc1cccc(NC(=O)Cn2c(=O)n3nc(-c4cccc(F)c4)nc3c3ccccc32)c1`: -14.1%.

On to `C[C@H](CCC(=O)O)[C@H]1CC[C@H]2[C@@H]3CC[C@@H]4C[C@H](O)CC[C@]4(C)[C@H]3CC[C@]12C`, for which the “activity change, negative = inhibition” value was -1.22% [at 78.4 µM]. On to `O=C(CCS(=O)(=O)c1nc(-c2ccc3c(c2)OCO3)cc(C(F)(F)F)n1)Nc1ccccc1C(F)(F)F`, for which the Potency was 12.2 µM (active).

On to `CCOC(=O)N1CCN(S(=O)(=O)N2CCCC(C(=O)NCc3cccc(OC)c3)C2)CC1` (stereo not given), for which the “activity change, negative = inhibition” value was -6.38%. Take `CN1C(=O)Cc2cc(S(=O)(=O)NCc3ccccc3Cl)ccc21`: the “activity change, negative = inhibition” value is -10.4%. In the case of `CCOC(=O)c1cccc(NC(=O)c2ccc3snnc3c2)c1`, the “activity change, negative = inhibition” value is -2.68%.

Regarding `COc1cc(O)c2c(c1)O[C@H](c1ccccc1)CC2=O`, the “activity change, negative = inhibition” value is -5.83%. For `CC(=O)Nc1ccc(Nc2nc3ccc(C)cc3n3nnnc23)cc1`, the “activity change, negative = inhibition” value was 1.1%.

For `Nc1cccc(-c2ccc(NC(=O)c3cccs3)cn2)c1`, the “activity change, negative = inhibition” value was -1.41%. For `CCCS(=O)(=O)N1CC(=O)N(c2cc(C)cc(C)c2)C(C)(C(=O)NC2CCCCCC2)C1` (stereo not given), the “activity change, negative = inhibition” value was -15.1%.

For `CN(C)c1ccc(CNC(=O)c2ccc3c(c2)N(C)C(=O)C2CCCCN32)cc1` (stereo not given), the “activity change, negative = inhibition” value was -7.38%. As for `C[C@@H]1C[C@H]2[C@@H]3CCC4=CC(=O)C=C[C@]4(C)[C@@]3(F)[C@@H](O)C[C@]2(C)[C@@]1(O)C(=O)CO`, the “activity change, negative = inhibition” value is -0.23%. For the molecule `O=C(Nc1ccc(-c2nc3ccccc3[nH]2)cc1)c1ccc(Cl)c(Cl)c1`, the “activity change, negative = inhibition” value was -3.73%. For the molecule `CCC1Oc2ccccc2N(CC(=O)NCc2ccc(C)cc2)C1=O` (stereo not given), the “activity change, negative = inhibition” value was -14.7%. Take `COc1ccccc1/C=C/c1nc(C#N)c(NCCc2ccccc2)o1`: the “activity change, negative = inhibition” value was -17.7%.

Take `CCOC(=O)c1c(C)[nH]c(C)c1S(=O)(=O)N1CCC(C(=O)N2CCN(c3ccccc3)CC2)CC1`: the “activity change, negative = inhibition” value is -10.8%.

Consider `Cc1ccc(N2CC(NC(=O)C(=O)c3c[nH]c4ccccc34)CC2=O)cc1` (stereo not given), for which the “activity change, negative = inhibition” value was -9.92%. As for `CCOc1ccccc1NC(=O)N1CCCn2nc(C)cc21`, the “activity change, negative = inhibition” value is 0%.

For the molecule `Cn1cc(S(=O)(=O)N2CCCC2)cc1C(=O)Nc1ccc(C(F)(F)F)cc1`, the “activity change, negative = inhibition” value is -8.69%.

Take `COc1ccc(C2Nc3ccccc3C(=O)N2Cc2ccccc2)cc1Oc1ccc(NC(C)=O)cc1` (stereo not given): the “activity change, negative = inhibition” value was -10.2%. As for `Cc1cc(O)cc(O)c1C(=O)O`, the “activity change, negative = inhibition” value is 0.0466%. For the molecule `CCN(CC)CCNC(=O)c1nn(C)c2c1CS(=O)(=O)c1ccccc1-2`, the “activity change, negative = inhibition” value was 8.41%. On the same count and under the same terms, the same measure for `O=C1NC(=O)/C(=C/c2cccn2-c2ccc(P(=O)(O)O)cc2)N1`: -3.45%; for `OC[C@H]1O[C@@H](O[C@@H]2OC=C[C@H]3[C@H](O)[C@@H]4O[C@]4(CO)[C@@H]23)[C@H](O)[C@@H](O)[C@@H]1O`: 3.73%; for `O=C(O)c1cc(F)c(S(=O)(=O)N2CCN(S(=O)(=O)c3ccc4c(c3)OCCO4)CC2)cc1F`: -15.6%.

As for `COc1ccc(NC(=O)c2csnn2)cc1Cl`, the “activity change, negative = inhibition” value was -4.84%.
